High-throughput results: PubChem BioAssay, National Center for Advancing Translational Sciences (NCATS)
In the library only some 11% were active in any assay of this set; here they are far more common.
BAZ2B block – BAZ2B (human) inhibition; Potency, µM (highest dose often 114 µM), for the others: top-dose activity change, negative = inhibition, most hits filed as inhibitors; AlphaScreen BAZ2B-H3K14Ac peptide displacement; 360,000 compounds, 4.4% hits; Q9UIF8; further: on the % scale 0 is the no-effect control and ±100 the full control effect; nearly all actives have a fitted effect of over 60% in size
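Inhibition is scored as reduced AlphaScreen emission. The BAZ2B/b-H3(5-23)K14Ac complex (50 nM each) in PBS pH 7.4, 0.01% Tween-20 meets compound (up to 110 uM) for 30 min at RT before bead addition.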
G9a inh – G9a (human) methyltransferase inhibition. 350,000 compounds, 8.8% hits. G9a H3K9 monomethylation, AlphaScreen, 2 h. Q96KQ7. Potency, µM (series often up to 102 µM), without a hit: at the highest dose activity, negative = inhibition, hits mostly inhibitors; further: on the % scale 0 is the no-effect control and ±100 the full control effect; nearly all actives have a fitted effect of over 75% in size
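Using a bead-based AlphaScreen, monomethylated H3K9 product from 2 h room-temperature reactions (G9a 20 nM, peptide 500 nM, SAM 20 uM) was detected with 0.5 ug/mL rabbit anti-H3K9me1 antibody.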
JMJD2A Tudor – inhibitors of human JMJD2A Tudor domain. O75164. AlphaScreen JMJD2A-Tudor / H3K4me3 peptide binding. Potency, µM (top dose mostly 114 µM), for inactives: at the top dose activity change, negative = inhibition, most hits filed as inhibitors. 390,000 compounds, 4.4% hits. AID 504339; further: on the % scale 0 is the no-effect control and ±100 the full control effect; nearly all actives have a fitted effect of over 50% in size
HP1b chromo inh – HP1-beta chromodomain-methylated histone interaction inhibition | Potency, µM (titrated, usually from 114 µM), for the others: top-dose activity change, negative = inhibition, hits mostly inhibitors | P83916 | AID 540317 | 390,000 compounds, 0.56% hits | AlphaScreen HP1-beta / biotin-H3K9me3 peptide binding; further: nearly all actives have a fitted effect of over 70% in size
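HP1-beta protein (50 nM final) preincubated 30 min at room temperature with biotinylated H3(1-18)K9me3 peptide (50 nM) in PBS pH 7.4, 0.01% Tween-20, then compound added for 30 min. AlphaScreen streptavidin donor/nickel chelate acceptor beads (10 ug/mL final), 30 min dark, luminescence read.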
L3MBTL1 inh – blocks human L3MBTL1. Q9Y468. AlphaScreen L3MBTL1–H3K9me1 peptide binding. Potency, µM (titrated, usually from 57.1 µM), without a hit: top-dose activity, negative = inhibition, hits mostly inhibitors. 230,000 compounds, 0.66% hits; further: on the % scale 0 is the no-effect control and ±100 the full control effect; nearly all actives have a fitted effect of over 60% in size
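Read-out is AlphaScreen signal from streptavidin donor and nickel chelate acceptor beads (10 ug/mL final each) bridging L3MBTL1 (50 nM) and biotinylated K9-monomethylated H3(1-15) peptide (75 nM), after 30 min compound exposure at room temperature.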
The depositor's hits bear a star; ? = inconclusive; · = not tested or not shown; [ ] = dose if it differs, or a comment. The call rests on the fitted dose curve; in most records, active means well fitted inhibition curve with a large enough effect; inconclusive means small, poorly fitted or top-dose-only effect; inactive means no such curve, though single readings can be large or run the other way. Potency means the concentration at half of the fitted maximal effect.

SMILES	BAZ2B block	G9a inh	JMJD2A Tudor	HP1b chromo inh	L3MBTL1 inh
COc1ccc(C(=O)N/C(=C\c2ccc([N+](=O)[O-])cc2)C(=O)NC(CCSC)C(=O)O)cc1 (stereo not drawn)	1%	50µM*	-14%	41%	·
O=C(Oc1cccccc1=O)c1ccccc1	?	25µM*	-29%	11%	7%
Cc1ccc(NC(=O)Cn2c(=O)n(CCC(=O)NCc3ccccc3Cl)c(=O)c3ccccc32)c(C)c1	-37%	?	-6%	4%	·
Cc1ccn2c(Nc3ccc(F)cc3)c(-c3ccc(C)o3)nc2c1	-7%	-45%[59 µM]	-10%	39%	·
CN(Cc1nccs1)C(=O)c1ccc(OC2CCN(Cc3ccccn3)CC2)cc1	-12%	·	-5%	16%	·
CCOc1ccc2c(c1)nc(SCC(=O)c1cccs1)n2C	-8%	25µM*	40µM*	10%	1%
Cc1ccc(NC(=O)c2ccc(Cl)c(N3C(=O)C=CC3=O)c2)cc1	22µM*	-40%[0.501 µM]	7.9µM*	?	-1%
Cn1c(=O)n(C/C=C/c2ccccc2)c(=O)c2c1nc1n2CCN1c1ccccc1	-21%	5%[59 µM]	-26%	43%	·
NC(=S)N/N=C/c1coc2c(ccc3ccccc32)c1=O	-10%	21%[59 µM]	-21%	44%	-3%
Cn1c(N)c(C(=O)CSc2nnc(-c3cccs3)n2C2CC2)c(=O)[nH]c1=O	4%	50µM*	-11%	19%	-7%
CCOC(=O)N1CCN(C(=O)CCCn2c(=S)[nH]c3ccccc3c2=O)CC1	?	?	?	39%	·
CC(C)(C)OC(=O)CC(=O)NNC(=O)c1cc2ccccc2[nH]1	·	·	-8%	·	·
COc1ccc2c(CNCCc3ccccc3)c(C(=O)O)n(Cc3cccc(F)c3)c2c1	-34%	?	?	-15%	·
COc1ccc(CNC2CCCc3ccccc32)c(OC)c1 (stereo not drawn)	4%	·	50µM*	?	-3%
COc1ccc(-c2nc(NC(=O)c3nc4nccc(C)n4n3)sc2C)cc1	1%	?	-35%	33%	39%
Cc1ccc(CN2CCN(/N=C/c3cccnc3)CC2)cc1	-33%	11%[59 µM]	-25%	3%	-16%
CCOC(=O)c1c(NC(=O)CSc2nnc(CNc3ccc(OC)cc3)n2C)sc(C)c1C	45µM*	?	50µM*	20µM*	·
COc1ccc2ccccc2c1CNC(C)c1ccccc1 (stereo not drawn)	?	20%[0.501 µM]	79µM*	-5%	-9%[2.29 µM]
CC(=O)Nc1ccc(S(=O)(=O)N(C)CC(=O)Nc2ccccc2N2CCCC2)cc1	-28%	45µM*	-12%	11%	1%
O=C(c1cccc(N2C(=O)C3C4C=CC(C4)C3C2=O)c1)N1CCCCCC1 (stereo not drawn)	2%	1.3µM*	-1%	19%	·
Cc1cc(NC(=O)CN2C(=O)NC(C)(c3ccccc3)C2=O)no1 (stereo not drawn)	2%	1%[59 µM]	-10%	28%	·
N#Cc1nc(-c2cccs2)oc1NCCN1CCOCC1	-2%	-9%	?	0%	-1%
Cc1ccc(Nc2c(-c3ccc(Br)o3)nc3ccccn23)cc1	?	-13%[59 µM]	-12%	18%	·
COc1ccc(-c2nc3cc(NC(=O)c4ccc(C)cc4)ccc3o2)cc1Cl	2%	-34%[59 µM]	-9%	20%	·
O=C(O)CCCCCNC(=O)c1ccc(Br)cc1	?	50µM*	-16%[57.1 µM]	40%	·
CCNc1sc(C(=O)c2cccs2)c(N)c1-c1nc2ccccc2s1	?	10µM*	?	11%	?
Cc1c([C@H]2[C@@H](CC#N)C2(C)C)c2ccccc2n1C	22µM*	5%[12.7 µM]	?	?	-24%
CCN1CCN(C(=S)NC(=O)c2cccs2)CC1	?	50µM*	8.9µM*	-17%	·
CCOc1ccccc1NC(=O)Nc1ccc2c(c1)CCC2	-15%	14%	-19%	33%	·
CCN(CCO)Cc1csc2cc(C)ccc12	0%	?	5%	45%	-4%
